GLP1R ag – GLP-1 receptor (human) agonism; Potency, µM (highest dose often 45.6 µM), without a hit: at the top dose activation, actives largely listed as activators; actives 0.007% (n = 380,000); HEK293 GLP-1R CRE-luciferase, luminescence, 4-6 h; cells express a hypersensitive GLP-1R form; AID 624172; P43220; note: % of control where 0% means no effect
Gal4-VP16 FLuc – counter-screen for ROR gamma inhibitors: Gal4-VP16 reporter; Drosophila S2 Gal4-VP16 UAS-luciferase, luminescence, 20 h; Potency, µM (series often up to 53.6 µM), for the others: top-dose activity, negative = inhibition, hits mostly inhibitors; actives 3.5% (n = 310,000); AID 2546;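 note: Gal4-VP16 expression switched on by copper sulfate through the metallothionein promoter; % is set by controls: 0 for no effect and ±100 for the full control effect; nearly all actives have a fitted effect of over 50% in size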
RORgamma inh – inhibitors of mouse ROR gamma transcriptional activity | P51450 | Drosophila S2 Gal4-RORgamma UAS-luciferase reporter, 20 h | Potency, µM (highest dose often 53.6 µM), inactives show at the highest dose activity change, negative = inhibition, most hits filed as inhibitors | actives 5.4% (n = 310,000) | AID 2551; note: % is set by controls: 0 for no effect and ±100 for the full control effect; nearly all actives have a fitted effect of over 60% in size
Target sequence (P51450 whole entry, looked up, the tested form may be a part): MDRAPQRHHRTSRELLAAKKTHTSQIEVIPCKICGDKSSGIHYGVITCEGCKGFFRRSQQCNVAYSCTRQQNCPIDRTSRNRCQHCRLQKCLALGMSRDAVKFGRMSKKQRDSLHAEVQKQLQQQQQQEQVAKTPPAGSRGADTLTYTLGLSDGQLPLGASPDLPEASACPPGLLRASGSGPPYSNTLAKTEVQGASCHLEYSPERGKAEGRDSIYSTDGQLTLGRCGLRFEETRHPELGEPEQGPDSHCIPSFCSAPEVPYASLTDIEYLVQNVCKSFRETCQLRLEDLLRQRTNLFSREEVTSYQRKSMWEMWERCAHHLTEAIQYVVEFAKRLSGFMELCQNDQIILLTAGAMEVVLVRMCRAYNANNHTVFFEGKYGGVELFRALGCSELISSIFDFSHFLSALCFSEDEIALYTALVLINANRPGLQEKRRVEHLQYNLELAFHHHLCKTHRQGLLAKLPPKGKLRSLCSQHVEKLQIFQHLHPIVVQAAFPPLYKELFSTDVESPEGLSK
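Compounds are pin-transferred onto Drosophila Schneider cells expressing a copper-inducible Gal4–ROR gamma transactivation domain fusion. After 1 hr, copper sulfate is added to 700 uM final; luciferase is read 20 hr later.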
GLP1R inv ag – GLP-1 receptor (human) inverse agonism; AID 624417; Potency, µM (highest dose often 38.3 µM), for the others: top-dose activity change, negative = inhibition, actives largely listed as inhibitors; actives 1.6% (n = 410,000); HEK293 GLP-1R CRE-luciferase, luminescence, 24 h; GLP-1R form is constitutively active; note: % is set by controls: 0 for no effect and ±100 for the full control effect; nearly all actives have a fitted effect of over 55% in size
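Inverse agonism was detected as reduced cAMP-driven luciferase luminescence after 24 h compound treatment. The cells were HEK293 clones expressing constitutively active human GLP-1R with the reporter. Reporter-only and GPR119 cell lines served as counterscreen controls.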
HEK293 tox – cytotoxic in the GLP-1 receptor inverse agonist counter-screen | HEK293 cAMP-luciferase reporter cells, luminescence, 24 h | Potency, µM (highest dose often 38.3 µM), without a hit: at the highest dose activity change, negative = inhibition, hits mostly inhibitors | actives 0.13% (n = 410,000) | AID 624418;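 note: loss of luciferase light is scored as toxicity; % is set by controls: 0 for no effect and ±100 for the full control effect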
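MLSMR compounds, 24 hr on cells at 37 deg C/5% CO2; luminescence after luciferase reagent (12 min RT). Inhibition counted as the undesired cytotoxic outcome.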
* hit, by the source's call; ? = inconclusive; · = not tested or not shown; [ ] = another dose, or the depositor's remark. An excerpt weighted towards active compounds, which were near 5.9% of everything screened. Calls come from the whole dose curve; as a rule, active = well fitted curve in the direction sought with a large enough effect; inconclusive = small, poorly fitted or top-dose-only effect, or another doubt; inactive = no such curve, though single readings can be large; an effect the other way counts as inactive or inconclusive. Potency is the fitted concentration of half-maximal effect.

SMILES	GLP1R ag	Gal4-VP16 FLuc	RORgamma inh	GLP1R inv ag	HEK293 tox
CSc1ccc(CNC(=O)C2CCN(c3nnc(-n4cccc4CNc4ccc(C)cc4)s3)CC2)cc1	·	·	·	?	-1.3%
Cc1cc(N2CCCC2=O)cc(C)c1S(=O)(=O)NCCOc1ccccc1	2.3%	-7.1%	14.8%	12.6%	1.4%
COc1cccc(/C=N/Nc2ncccc2[N+](=O)[O-])c1OC	-10.1%	4.47µM*	1.26µM*	?	-23.0%
CN(C)C(=O)c1ccc(-c2ccc3ncnc(NC4CCNCC4)c3c2)cc1	·	1.7%	17.9%	·	·
OC(c1ccccc1)(c1ccccc1)C1CCN(C(=S)NCCc2ccccc2)CC1	28.0%	?	12.6µM*	?	-2.3%[7.66 µM]
CCc1nc(N2CCCC(C)C2)c2oc3ccccc3c2n1 (configuration not stated)	6.0%	3.98µM*	-88.4%	?	-16.7%
O=C(NC(=S)N(CCO)Cc1ccccc1)c1ccc(S(=O)(=O)N2CCCC2)cc1	-1.2%	4.47µM*	2.24µM*	-17.5%	4.7%
COC(=O)C1=C(C)N(Cc2ccccc2)C(=NCC(C)C)N[C@H]1c1ccc(Br)cc1	·	7.08µM*	1.78µM*	·	·
C=CCOC(=O)N[C@H](/C(C(=O)OC)=C(\C)NCc1ccccc1)c1ccc(Br)cc1	·	-0.9%	1.0%	·	·
Cc1cc(=O)oc2cc(NC(=O)C(CCCCN)NC(=O)C(CC3CCCCC3)NC(=O)OCC3c4ccccc4-c4ccccc43)ccc12 (configuration not stated)	·	16.4%	6.1%	·	·
CCn1c(=O)c(C(=O)NCc2ccc(F)cc2)c(O)c2ccccc21	5.2%	?	12.6µM*	?	-8.6%
CCc1nc2ccccc2n1Cc1ccccc1OC	18.1%	?	7.08µM*	?	-12.8%
CC1CCCCN1S(=O)(=O)c1ccc(NC(=O)c2cccs2)cc1 (configuration not stated)	3.1%	-2.0%	30.4%	?	-3.9%
CCOc1ccc(CCNC(=O)c2ccc3c(c2)nc2n3CCOC2)cc1OCC	·	·	·	44.7%	2.4%
Cc1nn2cc(-c3ccccc3)nc2s1	-4.4%	?	11.2µM*	0.0%	4.5%
CC(c1ccccc1)n1c(-c2ccc(C(C)(C)C)cc2)n[nH]c1=S (configuration not stated)	0.8%	7.08µM*	7.08µM*	?	-3.2%
CCCN(Cc1ccccc1)C(=S)Nc1ccc(F)cc1	8.4%	-23.4%	15.8µM*	?	-10.5%
COc1cccc(CNc2cnc3ccccc3c2)c1O	-0.2%	10µM*	?	?	-5.0%
O=C(O)c1nc(-c2ccccc2)n(-c2ccccc2)n1	-8.2%	1.9%	24.4%	6.8%	-5.2%
Cc1cc(C(=O)N/N=C/C(Cl)=C/c2ccccc2)c(C)o1	25.3%	12.6µM*	-10.5%	?	-15.4%
COc1ccc(OC)c(/C=C/C(=O)c2ccc3c(c2)OCCO3)c1	0.9%	-24.7%	10µM*	?	13.8%
NC(=S)N=Nc1ccc(O)cc1	-2.6%	·	·	24.6%	?
O=C(Cn1c(SCc2ccc(F)cc2)nc2cccnc21)Nc1ccccc1F	·	·	·	12.9%	3.5%
Cn1c(CNc2nc3ccccc3n2CCN2CCCCC2)nc2ccccc21	13.7%	3.4%	15.8µM*	?	-21.2%
CC(C)C[C@@H](CN1CCC[C@@H]1CN1C(=S)NC[C@@H]1Cc1ccccc1)N1C[C@H](Cc2ccc(O)cc2)N(CC2CCCCC2)C1=S	0.4%	·	·	28.5%	0.6%
SMILES	GLP1R ag	Gal4-VP16 FLuc	RORgamma inh	GLP1R inv ag	HEK293 tox
Cc1nc(NCc2ccccc2)c2nc(-c3ccccc3)n(CC3CCN(C)CC3)c2n1	·	-8.1%	-4.2%	·	·
CC(=O)NNC(=S)NCCc1ccccc1	4.4%	-10.2%	11.2µM*	1.1%	3.8%
C/C(=N/NC(=O)c1ccc2c(c1)OCO2)c1ccc(NC(=O)C(F)(F)F)cc1	1.7%	-3.8%	-44.7%	-13.7%	-6.0%
Cc1cc2cc(CNC(=O)c3ccc(Br)o3)ccc2[nH]1	-1.8%	0.8%	-15.2%	1.7%	-16.3%
COc1ccccc1OCC(O)Cn1c(=N)n(Cc2ccccc2)c2ccccc21 (configuration not stated)	5.7%	-7.4%	2.1%	?	?
Cn1ccc(C(=O)Nc2ccc3c(c2)OCCO3)n1	-0.6%	?	7.94µM*	?	1.5%
Cc1cccc(COCC(Cc2ccccc2)N2CCN(C(=O)c3cccc(Cl)c3)CCC2=O)c1 (configuration not stated)	-1.3%	4.9%	16.8%	?	?
CCOc1ccc(NC(=O)Cn2ccn3nc(-c4ccc(OC)c(OC)c4)cc3c2=O)cc1	·	·	·	8.1%	2.5%
Cc1nc2cc(C(=O)OCC(=O)NC(C)C(C)C)ccc2n1-c1ccccc1 (configuration not stated)	-6.1%	28.2µM*	-26.8%	0.0%	4.3%
c1ccc(CN2CCC(Nc3ncnc4sccc34)CC2)cc1	1.7%	?	?	14.4%	8.9%
CCCc1cc(C(=O)Cc2ccc(F)cc2)c(O)cc1O	-18.0%	?	11.2µM*	?	-23.9%
CSc1ncc(C(C)=O)c(C)n1	6.1%	5.5%	0.2%	7.4%	-1.5%
CCOC(=O)c1cnc(-n2nc(C)cc2C)nc1NC1CCCCC1	0.2%	1.12µM*	0.355µM*	1.26µM*	1µM*
O=NNc1nc2ccccc2n1Cc1ccccc1	-2.1%	2.82µM*	1.78µM*	?	?
Fc1ccccc1NC(=S)NCCc1ccc(Cl)cc1	4.2%	?	8.91µM*	?	?
CC(C)[C@H](CO)N(Cc1cccc(F)c1)c1nc(Nc2cccc(Cl)c2)c2ncn(C(C)C)c2n1	1.9%	-23.4%	4.8%	3.98µM*	17.5%
Cc1ccc(C(C(=O)NCc2ccco2)N(C(=O)CNC(=O)c2cccs2)c2c(C)cc(C)cc2C)cc1 (configuration not stated)	-3.0%	-39.6%	?	0.0%	-7.3%
Cc1cc(Cl)ccc1NC(=S)Nc1ccccn1	-5.4%	1.26µM*	1µM*	?	?
Cc1ccc(Cc2cnc(NC(=O)c3cccs3)s2)cc1	7.0%	8.91µM*	3.55µM*	?	-21.6%
COc1ccc(C(=O)CSc2ccc(-c3ccccc3)nn2)cc1	3.6%	2.1%	42.3%	16.2%	-1.5%
CC12CCC(C(=O)N(CSC(=S)N/N=C\c3ccccc3)C1=O)C2(C)C (configuration not stated)	-4.3%	1.58µM*	1.12µM*	?	-2.9%
Cc1ccc(CNC(=O)c2c(-c3ccccc3F)noc2C)o1	·	·	·	3.5%	-5.0%
COc1ccccc1Cn1c(CCCO)nc2ccccc21	8.9%	12.6%	-30.8%	-3.6%	-7.1%

From PubChem BioAssay
